From PubChem BioAssay AID504332 (National Center for Advancing Translational Sciences (NCATS), 2011)
Where “and” joins values, the source holds several entries; their conditions need not be identical. Equal values may be shown once. Hit rate of the full screen: of about 350,000 compounds, about 31,000 (8.9%) were called active. Not shown: some 15% with an inconclusive outcome. Calls follow the shape of the dose curve; as a rule, active = well fitted inhibition curve with a large enough effect; inconclusive = small, poorly fitted or top-dose-only effect; inactive = no such curve, though single readings can be large or run the other way. Many of the other results were omitted from the sample, so actives are more common in it than they were.

The compounds below were run against Histone-lysine N-methyltransferase EHMT2 (Homo sapiens) (UniProt Q96KQ7) (assay: qHTS Assay for Inhibitors of Histone Lysine Methyltransferase G9a). Conditions: G9a H3K9 monomethylation, AlphaScreen, 2 h; series mostly up to 102 µM; activity, negative = inhibition: at the top concentration.
Text: Methylated lysines, on the N-terminal tails of histone proteins serve as epigenetic markers to recruit factors that can then modify local chromatin structure to lead to functional consequences. G9a and other members of the SUV39 family of the SET domain-containing superfamily of histone lysine methyltransferases (HMT) have been identified to specifically methylate Lys9 of histone H3 (H3K9). G9a catalyzes the mono- and di-methylation of H3K9 in mammalian euchromatic regions, where the resulting H3K9me2 is indicative of transcriptional repression. […] The inhibition of G9a will result in transcriptional activation and work synergistically with DNA methyltransferase and histone deacetylase inhibitors, to kill cancer cells. This qHTS assay for identification of G9a inhibitors is a chemiluminescence based AlphaScreen (PerkinElmer). Methylation of biotinylated-histone peptide is measured through specific antibody-based detection, in conjunction with streptavidin-coated donor and anti-IgG antibody-coated acceptor beads. The method is particularly well suited for detection of inhibitors acting by the desired histone peptide competitive mechanism and is applicable to testing other HMTs. Although AlphaScreen has significant advantages with its utility in a variety of epigenetic target assays, the primary screening data provided in this deposition should be used with caution due to the prevalence of screening artifacts. An AlphaScreen counterscreen is highly recommended to be run against any putative actives to eliminate non specific artifacts. Alternatively, one can use other AlphaScreen assays in PubChem to filter out promiscuous hits. Quinn et al. A chemiluminescence-based method for identification of histone lysine methyltransferase inhibitors. Mol Biosyst 6(5): 782-8. 2010. PMID: 20567762 [2] Baell,Holloway. New substructure filters for removal of pan assay interference compounds (PAINS) from screening libraries and for their exclusion in bioassays. J Med Chem. 53(7):2719-40. 2010. PMID: 20131845 NIH Molecular Libraries Probe Production Network [MLPCN] NIH Chemical Genomics Center [NCGC] Structural Genomics Consortium (SGC) NIH Grant: 5U54 MH084681-02
To each well of a 1,536w plate, 2ul of HMT enzyme (final 20nM) were added, using a nanoliter dispenser. The G9a- and GLP-inhibitor BIX-01294 (CID: 25150857) are used as an intraplate control, with a 16-point titration in duplicate. A Kalypsys pin-tool transferred 23nl of library compound solution in DMSO to each well. Following a 15 min incubation of enzyme with compounds at room temperature, 1ul mixture of b-H3K9 peptide substrate (final 500nM) and SAM cofactor (final 20uM) were added. Reactions were allowed to proceed at room temperature for 2 hours. Methylated b-H3K9 peptide product was detected with 0.5 ug/mL rabbit polyclonal anti-monomethyl histone H3K9 antibody (Abcam Inc., Cambridge, MA) and 20 ug/mL each streptavidin-coated donor and anti-rabbit IgG acceptor AlphaScreen beads. Antibody and beads were added in a 1ul dispense, for a final volume of 4ul, and plates were incubated, protected from the light, for 10 min at room temperature. Microplates were then read on an EnVision multilabel plate reader using the 1,536 plate HTS AlphaScreen aperture (excitation time 80 ms, measurement time 240 ms).
% is scaled to controls: 0 for no effect and ±100 for the full control effect; potency is read from the fitted curve at half-maximal effect.
Also: nearly all actives have a fitted effect of over 75% in size.

Chain of Histone-lysine N-methyltransferase EHMT2 (Homo sapiens) (Q96KQ7 913-1193 limits assumed): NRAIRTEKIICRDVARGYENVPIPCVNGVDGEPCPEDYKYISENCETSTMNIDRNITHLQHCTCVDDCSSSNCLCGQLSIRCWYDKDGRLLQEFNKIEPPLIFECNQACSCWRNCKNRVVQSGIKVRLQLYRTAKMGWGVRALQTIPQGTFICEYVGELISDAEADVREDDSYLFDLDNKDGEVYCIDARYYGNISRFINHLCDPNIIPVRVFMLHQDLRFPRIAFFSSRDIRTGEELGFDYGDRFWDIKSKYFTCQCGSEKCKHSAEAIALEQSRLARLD

Compound | Potency | activity, negative = inhibition
COC(=O)C1=C(c2cccc(OCc3ccccc3)c2)C[C@@H]2CC[C@H]1N2C(=O)NCc1ccc(Br)cc1 |  | -5.98% [at 0.501 µM] (inactive)
CC(Cc1ccccc1)NCCC(c1ccccc1)c1ccccc1 (centres undefined) |  | -1.18% [at 59 µM] (inactive)
CCOC(=O)c1c(-c2ccccc2)oc2ccc(OC(=O)N(C)C)cc12 |  | 6.28% [at 12.7 µM] (inactive)
CCN1C[C@@]2(COC)CC[C@H](OC)[C@]34[C@@H]1[C@]1(OCO[C@@]15C[C@@H](OC)C1C[C@H]3[C@H]5[C@@H]1OC)[C@H](O)[C@@H]24 |  | 26.9% [at 21.5 µM] (inactive)
COc1ccc(Br)cc1CNCCc1cccc(Cl)c1 | 20 µM (active) | 
COC(=O)C1=C(c2c(C)noc2C)C[C@@H]2CC[C@H]1N2C(=O)NCc1ccc2c(c1)OCO2 |  | -4.27% [at 0.501 µM] (inactive)
CNC(=S)N/N=C1\C2CN3CCN(C2)CC1(c1ccccc1)C3 |  | 29.9% [at 59 µM] (inactive)
C[C@@]1([C@@H](NP(=O)(c2ccccc2)c2ccccc2)c2ccccc2)C[C@H]1CCO |  | 25.1% (inactive)
CN[C@@H]1C[C@H]2O[C@@](C)([C@@H]1OC)n1c3ccccc3c3c4c(c5c6ccccc6n2c5c31)C(=O)NC4 |  | inactive
CCc1nnc(NS(=O)(=O)c2ccc(N=Cc3c(O)n(-c4ccccc4)c(=O)[nH]c3=O)cc2)s1 |  | -36.3% (inactive)
O=C(NC(=S)N1C[C@H]2C[C@H](C1)c1cccc(=O)n1C2)c1ccc(F)cc1 | 35.5 µM (active) | 
O=c1c2ccccc2nc(-c2ccc(Cl)cc2Cl)n1-c1ccncc1 |  | -5.79% [at 59 µM] (inactive)
CCN1CCN(Cc2cc(OC)c3c(c2)OCO3)CC1 |  | 3.35% (inactive)
c1cc2c(cc1CCNC1CCCCCC1)OCO2 | 8.91 µM (active) | 
CCOC(=O)C1(Cc2ccc(Cl)cc2)CCN(C(C)CCn2cccn2)CC1 (centres undefined) |  | -32.7% (inactive)
COc1cc(C(c2c(O)c3ccccc3oc2=O)c2c(C)n(C)n(-c3ccccc3)c2=O)ccc1O (centres undefined) | 44.7 µM (active) | 
CN(C)/C=C(\C=[N+](C)C)c1[nH]ncc1[N+](=O)[O-] |  | -35.8% (inactive)
C/C=C/CC1(CC)C(=O)NC(=S)NC1=O |  | -10.4% (inactive)
COC(=O)C1=C(c2ccc(F)cc2OCc2ccccc2)C[C@@H]2CC[C@H]1N2C(=O)NCc1ccc(OC)c(OC)c1 |  | -8.71% [at 0.501 µM] (inactive)
Cc1cccc(-n2c(C)nc3cc(C(=O)N4CCC5(CC4)OCCO5)ccc32)c1 |  | -27.9% (inactive)

Compound | Potency | activity, negative = inhibition
CNCC[C@H](Oc1ccc(C(F)(F)F)cc1)c1ccccc1 |  | 4.7% [at 21.5 µM] (inactive) and 32.2% [at 12.7 µM] (inactive)
C=CCN(CC=C)C(=O)Nc1ccc(OCC)cc1 |  | 17.5% (inactive)
CC(Cc1cccs1)NCc1ccc(Cl)cc1 (centres undefined) |  | -3.26% (inactive)
OC(CNC1CCCCC1)c1ccccc1 (centres undefined) |  | 2.5% [at 12.7 µM] (inactive)
COCc1cc(OC(=O)N(C)C)nc(-c2ccc(C)c(Cl)c2)n1 |  | 64.1% (inactive)
CCOc1ccc(CN(CCCl)CCCl)cc1C(=O)OC |  | 16.9% [at 0.501 µM] (inactive)
C[C@H]1CC[C@@]2(NC1)O[C@@H]1C[C@H]3[C@@H]4CC=C5C[C@@H](O)CC[C@]5(C)[C@@H]4CC[C@]3(C)[C@@H]1[C@@H]2C |  | 18.8% [at 21.5 µM] (inactive)
O=c1[nH]c(=O)n(-c2ccccc2)c(O)c1C=NC12CN3CN(CN(C3)C1)C2 |  | -22.5% (inactive)
O=C(CN1CCCCC1)Nc1ccc(Br)cc1C(=O)c1ccccc1Cl |  | 8.1% (inactive)
CN(C)c1ccc(/C=C2\CC3C4CC=C5CC(O)CCC5(C)C4CCC3(C)C2=O)cc1 (centres undefined) |  | 18.3% [at 59 µM] (inactive)
COc1ccccc1N1CCN(C(CNC(=O)Oc2ccccc2)c2cccnc2)CC1 (centres undefined) |  | 4.58% (inactive)
CN1CCN(/N=C/c2c[nH]c3ccccc23)CC1 |  | -6.44% (inactive)
COC(=O)C(O)(c1ccc(NC(=O)c2ccco2)c(OC)c1)C(F)(F)F (centres undefined) |  | -1.81% (inactive)
CCC(=O)CC(c1ccc([N+](=O)[O-])cc1)c1c(O)c2ccccc2oc1=O (centres undefined) |  | -41.4% (inactive)
CC1CCCCN1Cc1cccnc1 (centres undefined) | 6.31 µM (active) | 
OC1/C(=C/c2ccc(C(F)(F)F)cc2)N2CCC1CC2 (centres undefined) |  | 2.96% (inactive)
CCOCCc1c(O)[nH]c(=S)[nH]c1=O |  | 5.61% (inactive)
O=c1[nH]c(=O)n(-c2ccc(F)cc2)c(O)c1C=NCCN1CCCCC1 |  | 2.18% (inactive)
CC(Cc1ccccc1)NC=O (centres undefined) |  | 2.33% [at 12.7 µM] (inactive)
CSC1=NP(=S)(SC)N(C)c2nc3n(c21)CCC3 (centres undefined) |  | -0.587% (inactive)

Compound | Potency | activity, negative = inhibition
O=C(Nc1ccc(Cl)cc1C(=O)c1ccccc1)c1cc(Cl)cc(Cl)c1 |  | -10.5% [at 59 µM] (inactive)
O=C(CCNS(=O)(=O)c1ccccc1)Nc1ccc(Cl)cc1C(=O)c1ccccc1 |  | 21.4% [at 59 µM] (inactive)
CN(C)[C@@H]1C(=O)C(C(N)=O)=C(O)[C@@]2(O)C(=O)C3=C(O)c4c(O)cccc4[C@@](C)(O)C3CC12 (some centres undefined) | 22.4 µM (active) | 
O=C(CCN1CCCCC1)NCC(=O)Nc1ccc(Br)cc1C(=O)c1ccccc1 |  | -0.343% [at 59 µM] (inactive)
CC(c1ccccc1)(c1ccccc1)c1ccncc1 |  | 19.7% (inactive)
C[C@]12CC[C@H](O)C[C@@H]1CC[C@H]1[C@H]2CC[C@]2(C)C(=O)CC[C@@H]12 |  | 13.5% [at 21.5 µM] (inactive) and 22.6% [at 21.5 µM] (inactive) and 16.7% [at 21.5 µM] (inactive)
CCOP(=O)(OCC)C(O)c1ccc(OC)cc1OC (centres undefined) |  | 7.49% [at 59 µM] (inactive)
Cc1ccnc(-n2c(C)cc(/C=C3\C(=O)NC(=S)N(C)C3=O)c2C)c1 | 6.31 µM (active) | 
CCOC(=O)c1c(N)n(CCN2CCOCC2)c2nc3ccccc3nc12 |  | 0.945% (inactive)
O=C(COC(=O)c1ccccc1)Nc1ccccc1Sc1ccccc1 |  | 84.5% [at 59 µM] (inactive)
Cc1nn(-c2ccccc2)c(C)c1NC(=O)COC(=O)Cc1ccccc1 |  | -0.2% (inactive)
c1ccc(CN2CC[C@@]3(CCCNC3)C2)cc1 |  | -24.8% [at 12.7 µM] (inactive)
O=C1N=c2ccccc2=C/C1=C\c1c(O)[nH]c(=S)[nH]c1=O | 25.1 µM (active) | 
Cn1cc(C(=O)OCC(=O)N2CCCC2)c2ccccc21 |  | 17.1% [at 12.7 µM] (inactive)
CC(=O)c1ccc(-c2ccc(Cn3c(C)nc4cc(N)c(C)nc43)cc2)cc1 | 15.8 µM (active) | 
O=C(COc1ccc2ccccc2c1)N1CCN(Cc2ccncc2)CC1 | 6.31 µM (active) | 
Fc1cccc(F)c1CN1CCN(Cc2c(F)cccc2F)CC1 |  | -4.67% [at 59 µM] (inactive)
C[N+]12CN3CN(CN(C3)C1)C2 | 1.12 µM (active) | 
Cc1noc(C)c1CSc1nc2cc(S(=O)(=O)N3CCOCC3)ccc2o1 | 3.16 µM (active) | 
